Data: PubChem BioAssay (Tox21)
Several values for one entry are separate records, joined by “and”; a condition that tells them apart may be missing. Identical values can stand only once. Records with an inconclusive call do not appear. Where a call stands in place of a potency, no number is given. Where a structure was tested more than once in an assay, its records may differ in their call. Activity calls are given as the source filed them. Unless noted, calls come from the whole dose curve; as a rule, active = well fitted curve in the direction sought with a large enough effect in the repeat runs; inconclusive = weak or mixed curves; inactive = no such curve, though single readings can be large; an effect the other way counts as inactive or inconclusive.

Assay: qHTS assay for small molecule disruptors of the mitochondrial membrane potential - cell viability (AID 720634; calls by dose curve; note: nearly all actives have a fitted effect of over 20% in size; note: potency is the fitted concentration of half-maximal effect)
Conditions: HepG2 viability, ATP luminescence (CellTiter-Glo), 1 h; series mostly up to 83.2 µM
In short: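 Viability of HepG2 cells is scored from ATP content by luminescence; cells are exposed to compound for 1 hr at 37 C and 5% CO2, then dosed with m-MPI dye before the CellTiter-Glo reagent.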

Compound	Potency
O=C(N/N=C/c1ccc([N+](=O)[O-])o1)c1cc([N+](=O)[O-])cc([N+](=O)[O-])c1O	inactive
C=CC(=O)OCC	inactive
C=CCc1ccccc1O	inactive
Nc1ccc2c(c1)Cc1ccccc1-2	inactive
C[C@H]1[C@@H]2Cc3ccc(O)cc3[C@@]1(C)CCN2C	inactive
COC1=CC(=O)O[C@@H](/C=C/c2ccc3c(c2)OCO3)C1	inactive
CCC(C)(C)c1ccc(O)c(C(C)(C)CC)c1	6.04 µM (active)
O=C(O)c1cc(I)cc(I)c1I	inactive
CCCCCBr	inactive
O=S(=O)(Cl)Cl	inactive
O=C(O)C(O)C(O)C(=O)O (configuration not stated)	inactive
Cc1ncc(C[n+]2csc(CCO)c2C)c(N)n1	inactive
C[CH2][Hg][S]c1ccccc1C(=O)O	13.3 µM (active) and 15.4 µM (active)
CCCCCCCCCCCC[N+](C)(C)CCOc1ccccc1	inactive and 68.6 µM (active)
CCC1(CCC(C)C)C(=O)NC(=O)NC1=O	inactive
O=[N+]([O-])O[C@H]1CO[C@H]2[C@@H]1OC[C@H]2O[N+](=O)[O-]	inactive

Compound	Potency
CCC(C)Cl (configuration not stated)	inactive
OC[P+](CO)(CO)CO	inactive
O=C(O)c1cc(Cl)ccc1Cl	inactive
C[N+]1(CCC(C(N)=O)(c2ccccc2)c2ccccc2)CCCCC1	inactive
COP(=O)(OC)OC(Br)C(Cl)(Cl)Br (configuration not stated)	inactive
Nc1cccc2ccccc12	inactive
O=C(Cc1ccccc1)c1ccccc1	inactive
CCC1(CC)C(=O)NC(=O)NC1=O	inactive
CC(=O)NNc1ccccc1	inactive
c1ccc2sc(SNC3CCCCC3)nc2c1	inactive
CCC1CCC(=O)O1 (configuration not stated)	inactive
O=C(O)CCCOc1ccc(Cl)cc1Cl	inactive
O=[N+]([O-])c1cc(Cl)c(Cl)cc1Cl	inactive
CC(C)(C)CC(C)(C)c1ccc(O)cc1	23.7 µM (active) and 17.2 µM (active)
NC(=S)c1c(Cl)cccc1Cl	inactive
CC(=O)OC(c1ccccc1)C(Cl)(Cl)Cl (configuration not stated)	inactive

Assay: qHTS assay for small molecule disruptors of the mitochondrial membrane potential (AID 720635); note: potency is the fitted concentration of half-maximal effect
Conditions: HepG2 mitochondrial membrane potential, Mito-MPS dye ratio; series mostly up to 83.2 µM
In short: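 HepG2 cells (2,000/well) attached overnight at 37C, then took compound for 1 hr at 37C, 5% CO2. Mito-MPS dye was added for 30 min; fluorescence was read at 490/535 nm (monomers) and 540/590 nm (aggregates).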

Compound	Potency
C[C@H]1[C@@H]2Cc3ccc(O)cc3[C@@]1(C)CCN2C	inactive
CCC(C)(C)c1ccc(O)c(C(C)(C)CC)c1	1.52 µM (active) and 1.37 µM (active)
O=C(O)c1cc(I)cc(I)c1I	inactive
O=S(=O)(Cl)Cl	inactive
C[CH2][Hg][S]c1ccccc1C(=O)O	11.9 µM (active) and 15.4 µM (active)
CCCCCCCCCCCC[N+](C)(C)CCOc1ccccc1	26.6 µM (active) and 30.6 µM (active)
O=[N+]([O-])O[C@H]1CO[C@H]2[C@@H]1OC[C@H]2O[N+](=O)[O-]	inactive
CCC(C)Cl (configuration not stated)	inactive
O=C(O)c1cc(Cl)ccc1Cl	inactive
C[N+]1(CCC(C(N)=O)(c2ccccc2)c2ccccc2)CCCCC1	inactive
CC(C)(C)N(NC(=O)c1ccc(Cl)cc1)C(=O)c1ccccc1	60.8 µM (active)
c1ccc2sc(SNC3CCCCC3)nc2c1	67.8 µM (active) and 54.5 µM (active)
CCC1CCC(=O)O1 (configuration not stated)	inactive
Nc1ccccc1C(=O)OCCc1ccccc1	48.8 µM (active) and 43.3 µM (active)
CC(C)(C)CC(C)(C)c1ccc(O)cc1	3.35 µM (active) and 1.72 µM (active)
NC(=S)c1c(Cl)cccc1Cl	inactive
CC(=O)OC(c1ccccc1)C(Cl)(Cl)Cl (configuration not stated)	54.5 µM (active)

Assay: qHTS assay to test for compound auto fluorescence at 590 nm (red) in HepG2 cells (AID 720674)
Conditions: HepG2 autofluorescence, red 540/590 nm, 1 h; series mostly up to 91.3 µM
In short: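 Compound auto-fluorescence is scored relative to Rose Bengal sodium, measured at 540/590 nm in live HepG2 cultures after 1 hr compound contact (37 C, 5% CO2).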

Compound	outcome
O=C(N/N=C/c1ccc([N+](=O)[O-])o1)c1cc([N+](=O)[O-])cc([N+](=O)[O-])c1O	inactive
C=CC(=O)OCC	inactive
C=CCc1ccccc1O	inactive
Nc1ccc2c(c1)Cc1ccccc1-2	inactive
C[C@H]1[C@@H]2Cc3ccc(O)cc3[C@@]1(C)CCN2C	inactive
COC1=CC(=O)O[C@@H](/C=C/c2ccc3c(c2)OCO3)C1	inactive
CCC(C)(C)c1ccc(O)c(C(C)(C)CC)c1	inactive
O=C(O)c1cc(I)cc(I)c1I	inactive
CCCCCBr	inactive
O=S(=O)(Cl)Cl	inactive
O=C(O)C(O)C(O)C(=O)O (configuration not stated)	inactive
Cc1ncc(C[n+]2csc(CCO)c2C)c(N)n1	inactive
C[CH2][Hg][S]c1ccccc1C(=O)O	inactive
O=P(OCC(Br)CBr)(OCC(Br)CBr)OCC(Br)CBr (configuration not stated)	inactive
CCCCCCCCCCCC[N+](C)(C)CCOc1ccccc1	inactive
CCC1(CCC(C)C)C(=O)NC(=O)NC1=O	inactive
O=[N+]([O-])O[C@H]1CO[C@H]2[C@@H]1OC[C@H]2O[N+](=O)[O-]	inactive
CCC(C)Cl (configuration not stated)	inactive
[Cl-].[Cl-].[Hg+2]	inactive

Compound	outcome
CC1(C)[C@H](C(=O)O[C@H](C#N)c2cccc(Oc3ccccc3)c2)[C@@H]1C=C(Br)Br	inactive
OC[P+](CO)(CO)CO	inactive
O=C(O)c1cc(Cl)ccc1Cl	inactive
C[N+]1(CCC(C(N)=O)(c2ccccc2)c2ccccc2)CCCCC1	inactive
COP(=O)(OC)OC(Br)C(Cl)(Cl)Br (configuration not stated)	inactive
Nc1cccc2ccccc12	inactive
O=C(Cc1ccccc1)c1ccccc1	inactive
CCC1(CC)C(=O)NC(=O)NC1=O	inactive
CC(C)(C)N(NC(=O)c1ccc(Cl)cc1)C(=O)c1ccccc1	inactive
CC(=O)NNc1ccccc1	inactive
c1ccc2sc(SNC3CCCCC3)nc2c1	inactive
CCC1CCC(=O)O1 (configuration not stated)	inactive
O=C(O)CCCOc1ccc(Cl)cc1Cl	inactive
O=[N+]([O-])c1cc(Cl)c(Cl)cc1Cl	inactive
Nc1ccccc1C(=O)OCCc1ccccc1	inactive
CC(C)(C)CC(C)(C)c1ccc(O)cc1	inactive
CN1C(=O)CN=C(c2ccccc2)c2cc([N+](=O)[O-])ccc21	inactive
NC(=S)c1c(Cl)cccc1Cl	inactive
CC(=O)OC(c1ccccc1)C(Cl)(Cl)Cl (configuration not stated)	inactive
